Test results published in the supplement of paper PMC10849652.
About 7,900 targets were measured; listed, in parts, are those with a hit and a random draw of the rest. About 0.6% of all pairs of compound and target were hits. Unmarked numbers belong to inactive results.

Legend:
Experiment in all cases: log2 fold change, soluble protein after heating vs DMSO (PISA); higher = thermal stabilisation; K562 cells, 10 uM, 30 min; active = over 0.2 and 3.5 SD of the protein, either way, in both replicates (recomputed)
[1] = compound: CC1=C(C=C(C=C1)NC(=O)C2=CC(=CC=C2)C(C)(C)C#N)NC3=CC4=C(C=C3)N=CN(C4=O)C
In short: (§1)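 K562 cells at 2×10^6 cells/mL were treated with 10 μM compound for 30 min. Aliquots were heated for 3 min across 48°C-58°C, pooled, and extracted in PBS with 0.5% NP-40 at 4°C; soluble protein was the supernatant after 21,000xg for 90 min. Soluble protein was quantified by TMTpro 16plex LC-MS/MS with channel sums equalised, and reported as log2 fold change in thermal stability against DMSO controls, with values from duplicates.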

[2] = compound: CC1=C(C=C(C=C1)NC(=O)C2=CC(=CC=C2)N(C)C)NC(=O)C3=CC=C(C=C3)O
In short: as §1

[3] = compound: CC1=CC=C(C=C1)SC2=C3C=C(SC3=CN=C2)C(=O)N
In short: as §1

[4] = compound: CC1=NC(=CC=C1)C2=C(N=C(N2)C(C)(C)C)C3=CC4=NC=CN=C4C=C3
In short: as §1

[5] = compound: CCCCN(Cc1ccc(C(=O)NO)cc1)C(=O)Nc1ccccc1 [Nexturastat A]
In short: as §1

[6] = compound: CCCS(=O)(=O)Nc1ccc(F)c(C(=O)c2c[nH]c3ncc(-c4ccc(Cl)cc4)cc23)c1F [vemurafenib]
In short: as §1

[7] = compound: CCCS(=O)(=O)Nc1ccc(F)c(C(=O)c2c[nH]c3ncc(Cl)cc23)c1F
In short: as §1

[8] = compound: CCCc1cc(C)[nH]c(=O)c1CNC(=O)c1cc(-c2ccnc(N3CCN(C)CC3)c2)cc2c1cnn2C(C)C
In short: as §1

[9] = compound: CCN(CC)Cc1ccc2cc(COC(=O)Nc3ccc(C(=O)NO)cc3)ccc2c1 [givinostat]
In short: as §1

[10] = compound: CCN(CCCOc1ccc2c(Nc3cc(CC(=O)Nc4cccc(F)c4)[nH]n3)ncnc2c1)CCOP(=O)(O)O [barasertib]
In short: as §1

[11] = compound: CC[C@@H]1C(=O)N(C)c2cnc(Nc3ccc(C(=O)NC4CCN(C)CC4)cc3OC)nc2N1C1CCCC1
In short: as §1

[12] = compound: CC[C@@H]1C(=O)N(C)c2cnc(Nc3ccc(C(=O)N[C@H]4CC[C@H](N5CCN(CC6CC6)CC5)CC4)cc3OC)nc2N1C(C)C [volasertib]
In short: as §1

[13] = compound: CC[C@H](C)N1C=C(C2=C(C=C(C=C21)C3=CN=C(C=C3)N4CCNCC4)C(=O)NCC5=C(C=C(NC5=O)C)C)C
In short: as §1

[14] = compound: CC[C@H](C)[C@@H](C(=O)N[C@@H]([C@@H](C)O)C(=O)N[C@@H](CC(C)C)C(=O)[C@]1(CO1)C)NC(=O)[C@H]([C@@H](C)CC)N(C)C(=O)C [epoxomicin]
In short: as §1

[15] = compound: CCn1c(C(=O)N(C2CC2)C2CC2)cc2c3c(ncn3C)c(Nc3cc(C)n(C)n3)nc21
In short: as §1

[16] = compound: CCn1cc(-c2ccnc3[nH]c(-c4cccc(CN(C)C)c4)cc23)c(-c2ccc(NC(=O)N(C)C)cc2)n1
In short: as §1

[17] = compound: CN(C)CC(=O)Nc1ccc2[nH]c(=O)c3ccccc3c2c1
In short: as §1

[18] = compound: CN(CCOC1=CC=C(C=C1)C[C@H]2C(=O)NC(=O)S2)C3=CC=CC=N3 (racemic) [rosiglitazone]
In short: as §1

[19] = compound: CN1C2=C(C3=C1C(=O)N(N=C3)CC4=CC(=CC=C4)N)SC(=C2)S(=O)C
In short: as §1

[20] = compound: CN1CCC(CNc2ccc3ncc(-c4cccc(OC(F)(F)F)c4)n3n2)CC1
In short: as §1

UniProt Q9UBF1, sequence (Q9UBF1 whole entry, looked up): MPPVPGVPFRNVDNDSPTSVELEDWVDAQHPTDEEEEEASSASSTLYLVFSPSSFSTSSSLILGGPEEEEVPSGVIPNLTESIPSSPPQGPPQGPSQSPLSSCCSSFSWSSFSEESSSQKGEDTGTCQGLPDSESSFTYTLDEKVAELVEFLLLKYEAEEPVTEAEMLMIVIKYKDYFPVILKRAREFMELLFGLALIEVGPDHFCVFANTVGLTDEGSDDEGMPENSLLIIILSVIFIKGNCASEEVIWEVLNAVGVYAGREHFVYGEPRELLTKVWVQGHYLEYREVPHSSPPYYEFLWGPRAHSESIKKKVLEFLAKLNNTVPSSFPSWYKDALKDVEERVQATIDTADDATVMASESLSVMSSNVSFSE
UniProt Q14693, sequence (Q14693 whole entry, looked up): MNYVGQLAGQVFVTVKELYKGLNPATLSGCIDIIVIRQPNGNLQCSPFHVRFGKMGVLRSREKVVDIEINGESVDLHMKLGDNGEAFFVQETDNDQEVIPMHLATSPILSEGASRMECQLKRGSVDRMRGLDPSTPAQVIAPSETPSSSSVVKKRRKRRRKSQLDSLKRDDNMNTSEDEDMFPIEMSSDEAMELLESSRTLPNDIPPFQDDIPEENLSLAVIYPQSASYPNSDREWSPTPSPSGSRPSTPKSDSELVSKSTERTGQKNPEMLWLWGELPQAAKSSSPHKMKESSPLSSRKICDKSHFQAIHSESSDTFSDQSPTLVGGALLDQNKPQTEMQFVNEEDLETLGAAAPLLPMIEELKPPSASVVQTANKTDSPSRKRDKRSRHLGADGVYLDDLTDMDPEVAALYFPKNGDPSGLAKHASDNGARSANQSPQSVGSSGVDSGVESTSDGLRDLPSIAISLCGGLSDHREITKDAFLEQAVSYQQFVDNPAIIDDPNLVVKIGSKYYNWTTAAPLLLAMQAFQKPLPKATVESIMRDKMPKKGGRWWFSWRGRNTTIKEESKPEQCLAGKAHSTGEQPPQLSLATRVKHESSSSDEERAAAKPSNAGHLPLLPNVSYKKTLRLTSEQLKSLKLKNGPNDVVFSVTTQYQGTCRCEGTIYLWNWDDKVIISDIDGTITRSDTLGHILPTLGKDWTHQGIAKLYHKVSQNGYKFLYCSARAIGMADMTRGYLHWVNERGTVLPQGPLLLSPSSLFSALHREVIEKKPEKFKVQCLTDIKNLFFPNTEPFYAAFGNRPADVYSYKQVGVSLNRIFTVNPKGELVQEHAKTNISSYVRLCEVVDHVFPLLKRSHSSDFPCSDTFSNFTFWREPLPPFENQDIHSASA
UniProt Q96GA3, sequence (Q96GA3 whole entry, looked up): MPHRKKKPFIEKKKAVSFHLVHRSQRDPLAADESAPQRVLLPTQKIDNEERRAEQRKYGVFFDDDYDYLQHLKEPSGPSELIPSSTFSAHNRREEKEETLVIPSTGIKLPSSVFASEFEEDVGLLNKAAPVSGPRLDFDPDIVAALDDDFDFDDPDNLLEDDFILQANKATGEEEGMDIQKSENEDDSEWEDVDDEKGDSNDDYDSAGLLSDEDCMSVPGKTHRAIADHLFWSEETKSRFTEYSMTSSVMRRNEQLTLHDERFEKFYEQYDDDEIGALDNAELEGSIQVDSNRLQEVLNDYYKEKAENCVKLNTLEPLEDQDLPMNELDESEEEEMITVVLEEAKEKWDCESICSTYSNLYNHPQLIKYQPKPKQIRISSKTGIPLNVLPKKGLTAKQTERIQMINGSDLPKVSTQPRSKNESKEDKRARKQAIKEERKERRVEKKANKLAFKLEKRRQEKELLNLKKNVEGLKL
UniProt P49441, sequence (P49441 whole entry, looked up): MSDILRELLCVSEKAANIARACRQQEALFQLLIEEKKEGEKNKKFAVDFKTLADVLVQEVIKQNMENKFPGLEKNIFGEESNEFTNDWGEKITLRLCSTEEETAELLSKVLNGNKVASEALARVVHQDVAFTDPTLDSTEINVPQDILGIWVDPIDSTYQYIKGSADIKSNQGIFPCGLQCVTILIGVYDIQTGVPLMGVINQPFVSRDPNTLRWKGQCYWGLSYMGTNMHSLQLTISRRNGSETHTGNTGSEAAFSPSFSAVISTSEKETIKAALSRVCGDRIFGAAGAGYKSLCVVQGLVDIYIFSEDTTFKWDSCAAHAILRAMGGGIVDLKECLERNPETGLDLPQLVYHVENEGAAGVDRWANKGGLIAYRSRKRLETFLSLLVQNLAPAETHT
UniProt Q7L2J0, sequence (Q7L2J0 whole entry, looked up): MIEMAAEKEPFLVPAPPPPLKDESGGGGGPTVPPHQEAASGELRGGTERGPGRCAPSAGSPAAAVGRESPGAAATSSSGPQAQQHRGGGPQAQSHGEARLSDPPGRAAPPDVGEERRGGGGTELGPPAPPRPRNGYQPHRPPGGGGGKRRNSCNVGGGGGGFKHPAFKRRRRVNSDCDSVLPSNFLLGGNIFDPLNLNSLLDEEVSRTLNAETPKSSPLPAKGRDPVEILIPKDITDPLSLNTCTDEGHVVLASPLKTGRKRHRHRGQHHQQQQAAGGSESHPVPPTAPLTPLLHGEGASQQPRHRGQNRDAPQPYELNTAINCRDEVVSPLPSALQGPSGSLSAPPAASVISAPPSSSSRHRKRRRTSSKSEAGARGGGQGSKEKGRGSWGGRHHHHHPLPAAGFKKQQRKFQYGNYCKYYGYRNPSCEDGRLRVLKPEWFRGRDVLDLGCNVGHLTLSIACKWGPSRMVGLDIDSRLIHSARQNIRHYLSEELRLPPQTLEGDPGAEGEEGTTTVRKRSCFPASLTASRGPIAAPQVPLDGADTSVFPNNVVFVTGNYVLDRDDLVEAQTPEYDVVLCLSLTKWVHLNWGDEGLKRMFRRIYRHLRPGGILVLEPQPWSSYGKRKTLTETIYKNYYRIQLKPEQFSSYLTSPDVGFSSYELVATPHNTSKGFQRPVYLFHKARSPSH
UniProt Q9UHB6, sequence (Q9UHB6 whole entry, looked up): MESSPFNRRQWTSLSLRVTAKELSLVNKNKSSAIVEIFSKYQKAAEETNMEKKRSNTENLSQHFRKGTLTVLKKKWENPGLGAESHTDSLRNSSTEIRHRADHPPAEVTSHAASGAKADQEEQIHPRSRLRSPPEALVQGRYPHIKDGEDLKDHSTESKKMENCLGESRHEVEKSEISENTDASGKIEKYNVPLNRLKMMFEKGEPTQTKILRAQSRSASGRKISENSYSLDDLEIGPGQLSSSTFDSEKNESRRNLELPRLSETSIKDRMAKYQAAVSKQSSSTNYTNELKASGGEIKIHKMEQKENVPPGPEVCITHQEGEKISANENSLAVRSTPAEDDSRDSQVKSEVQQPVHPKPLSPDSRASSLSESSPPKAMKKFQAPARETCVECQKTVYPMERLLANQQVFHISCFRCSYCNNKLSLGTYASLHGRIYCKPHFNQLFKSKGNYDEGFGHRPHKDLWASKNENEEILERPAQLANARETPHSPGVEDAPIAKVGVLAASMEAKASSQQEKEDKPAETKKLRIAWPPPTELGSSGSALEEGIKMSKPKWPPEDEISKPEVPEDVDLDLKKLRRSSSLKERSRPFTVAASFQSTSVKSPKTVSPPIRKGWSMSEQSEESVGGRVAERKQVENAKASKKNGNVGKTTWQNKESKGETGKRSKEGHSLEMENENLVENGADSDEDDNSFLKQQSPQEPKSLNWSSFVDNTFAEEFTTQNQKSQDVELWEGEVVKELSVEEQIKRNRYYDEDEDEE
UniProt Q9Y383, sequence (Q9Y383 whole entry, looked up): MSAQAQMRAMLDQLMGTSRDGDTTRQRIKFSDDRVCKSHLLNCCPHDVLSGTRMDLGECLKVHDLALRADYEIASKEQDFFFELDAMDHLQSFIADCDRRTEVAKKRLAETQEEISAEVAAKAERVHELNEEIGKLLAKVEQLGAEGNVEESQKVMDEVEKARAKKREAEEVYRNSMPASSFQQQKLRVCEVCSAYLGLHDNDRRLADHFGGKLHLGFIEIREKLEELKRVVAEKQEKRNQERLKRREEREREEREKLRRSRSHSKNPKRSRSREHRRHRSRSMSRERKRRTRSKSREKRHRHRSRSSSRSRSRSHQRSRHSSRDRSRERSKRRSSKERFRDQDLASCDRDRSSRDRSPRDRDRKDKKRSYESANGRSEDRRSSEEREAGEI

Row | Target | log2 fold change [1] | log2 fold change [2] | log2 fold change [3] | log2 fold change [4] | log2 fold change [5] | log2 fold change [6] | log2 fold change [7] | log2 fold change [8] | log2 fold change [9] | log2 fold change [10] | log2 fold change [11] | log2 fold change [12] | log2 fold change [13] | log2 fold change [14] | log2 fold change [15] | log2 fold change [16] | log2 fold change [17] | log2 fold change [18] | log2 fold change [19] | log2 fold change [20]
1 | LIMA1 isoform 4 (UniProt Q9UHB6) | -0.082 | 0.133 | -0.014 | 0.033 | 0.004 | 0.061 | 0.011 | -0.033 | 0.032 | -0.025 | -0.006 | -0.115 | -0.021 | 0.003 | -0.015 | 0 | -0.053 | -0.01 | -0.006 | 0.086
2 | INPP1 (UniProt P49441) | 0.039 | 0.016 | 0.054 | 0.052 | 0.061 | 0.031 | -0.071 | 0.079 | -0.032 | -0.03 | 0.011 | -0.042 | 0.028 | 0.052 | 0.005 | -0.011 | -0.047 | 0.002 | 0.014 | -0.296 (active)
3 | LPIN1 isoform 7 (UniProt Q14693) | -0.022 | 0.018 | -0.022 | -0.026 | -0.023 | -0.004 | 0.015 | 0.029 | 0.012 | 0.023 | 0.06 | -0.002 | 0.063 | 0.098 | 0.011 | -0.045 | 0.012 | 0.055 | 0.008 | -0.016
4 | MEPCE (UniProt Q7L2J0) | 0.077 | 0.025 | -0.014 | -0.252 | -0.057 | 0.062 | 0.083 | 0.05 | -0.04 | 0.025 | -0.07 | -0.209 | 0.052 | -0.053 | 0.009 | -0.013 | 0.061 | -0.019 | 0.007 | -0.051
5 | LTV1 (UniProt Q96GA3) | 0.044 | -0.04 | -0.04 | -0.035 | 0.248 | -0.075 | -0.008 | -0.011 | -0.025 | -0.075 | 0.09 | 0.004 | 0.06 | -0.109 | 0.021 | 0.023 | -0.049 | -0.032 | 0.189 | 0.104
6 | KHDC4 (UniProt Q7Z7F0) | -0.008 | -0.055 | 0.026 | 0.071 | 0.068 | 0.113 | 0.017 | 0.038 | 0.048 | 0.049 | -0.063 | -0.236 (active) | 0.107 | 0.036 | -0.045 | -0.057 | 0.137 | 0.035 | 0.071 | -0.014
7 | MAGEC2 (UniProt Q9UBF1) | 0.017 | 0.045 | -0.046 | 0.057 | 0 | 0.035 | 0.04 | 0.005 | -0.013 | -0.005 | -0.017 | -0.146 | 0.028 | -0.062 | 0.038 | -0.048 | -0.007 | 0.011 | -0.063 | 0
8 | LUC7L2 (UniProt Q9Y383) | 0.016 | -0.011 | 0.006 | 0.089 | -0.036 | 0.012 | 0.047 | 0.015 | -0.01 | 0 | -0.171 | -0.345 (active) | 0.044 | -0.017 | 0.003 | -0.003 | -0.001 | 0.011 | -0.025 | -0.073
